# ChEMBL document CHEMBL1201862, “PubChem BioAssay data set” (2004)
# In all, about 53,000 sequences went through this assay and about 4,900 (9.2%) were called active. Cut-off read from the data, not from the text of the source: active = GI50 up to about 1.1 µM and inactive = higher. The list comes from a sample in which actives are over-represented; it also holds similar and randomly drawn sequences. Entries with a potency or affinity are not part of this list.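 Five compound concentrations were applied to cells in 96-well plates for 48 hours; endpoints were derived by simple linear interpolation of the resulting dose-response curve. GI50 = concentration required for 50% inhibition of growth.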
# Test system: NCI-H522
# Assay: NCI tumour cell line growth inhibition, 48 h
row,Substance,GI50 [nM]
1,"CISPLATIN, CHEMBL11359",2030
2,"cis-Bis[[(trimethylsilyl)methyl]amino]tetrachloroplatinum(IV), CHEMBL2146191",8220
3,"[Bis(aminomethyl)tetramethylenesilane]tetrachloropaltinum(IV), CHEMBL2146189",2180
4,"[Bis(aminomethyl)diethylsilane]tetrachloroplatinum(IV), CHEMBL2146203",2650
5,"[Bis(aminomethyl)dimethylsilane]dichloroplatinum (II), CHEMBL2146201",4940
6,"[Bis(aminomethyl)pentamethylenesilane]tetrachloropaltinum(IV), CHEMBL2146204",776
7,"[Bis(aminomethyl)tetramethylenesilane]dichloropaltinum(II), CHEMBL2146205",7620
8,"mu-(1,7-nanodiamine-N,N')bis-(cis-aminedichloroplatimum (II)), CHEMBL2146215",7940
9,"[Bis(aminomethyl)pentamethylenesilane]dichloropaltinum(II), CHEMBL2146202",1520
10,"[Bis(aminomethyl)dimethylsilane]tetrachloroplatinum(IV), CHEMBL2146190",1830
